Test results as given in the supplement of paper PMC10849652.
About 7,900 targets were measured; listed, in parts, are those with a hit and a random draw of the rest. About 0.6% of all pairs of compound and target were hits.

Experiments:
Test in all cases: log2 fold change, soluble protein after heating vs DMSO (PISA); higher = thermal stabilisation; K562 cells, 10 uM, 30 min; active = over 0.2 and 3.5 SD of the protein, either way, in both replicates (recomputed)
[1] = compound: CC[C@@H]1C(=O)N(C)c2cnc(Nc3ccc(C(=O)NC4CCN(C)CC4)cc3OC)nc2N1C1CCCC1
Method in brief: (§1)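 Quantification of soluble protein used TMTpro 16plex LC-MS/MS, with channel sums equalised. Samples were the supernatant after 21,000xg for 90 min of pooled aliquots from K562 cells (2×10^6 cells/mL) treated with 10 μM compound for 30 min, heated for 3 min over 48°C-58°C, and extracted in PBS with 0.5% NP-40 at 4°C. Values, from duplicates, describe thermal stability against control samples on a log2 fold-change scale.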

volasertib = compound: CC[C@@H]1C(=O)N(C)c2cnc(Nc3ccc(C(=O)N[C@H]4CC[C@H](N5CCN(CC6CC6)CC5)CC4)cc3OC)nc2N1C(C)C [volasertib]
Method in brief: as §1

[2] = compound: CC[C@H](C)N1C=C(C2=C(C=C(C=C21)C3=CN=C(C=C3)N4CCNCC4)C(=O)NCC5=C(C=C(NC5=O)C)C)C
Method in brief: as §1

epoxomicin = compound: CC[C@H](C)[C@@H](C(=O)N[C@@H]([C@@H](C)O)C(=O)N[C@@H](CC(C)C)C(=O)[C@]1(CO1)C)NC(=O)[C@H]([C@@H](C)CC)N(C)C(=O)C [epoxomicin]
Method in brief: as §1

[3] = compound: CCn1c(C(=O)N(C2CC2)C2CC2)cc2c3c(ncn3C)c(Nc3cc(C)n(C)n3)nc21
Method in brief: as §1

[4] = compound: CCn1cc(-c2ccnc3[nH]c(-c4cccc(CN(C)C)c4)cc23)c(-c2ccc(NC(=O)N(C)C)cc2)n1
Method in brief: as §1

[5] = compound: CN(C)CC(=O)Nc1ccc2[nH]c(=O)c3ccccc3c2c1
Method in brief: as §1

rosiglitazone = compound: CN(CCOC1=CC=C(C=C1)C[C@H]2C(=O)NC(=O)S2)C3=CC=CC=N3 (racemic) [rosiglitazone]
Method in brief: as §1

[6] = compound: CN1C2=C(C3=C1C(=O)N(N=C3)CC4=CC(=CC=C4)N)SC(=C2)S(=O)C
Method in brief: as §1

[7] = compound: CN1CCC(CNc2ccc3ncc(-c4cccc(OC(F)(F)F)c4)n3n2)CC1
Method in brief: as §1

saracatinib = compound: CN1CCN(CCOc2cc(OC3CCOCC3)c3c(Nc4c(Cl)ccc5c4OCO5)ncnc3c2)CC1 [saracatinib]
Method in brief: as §1

sotrastaurin = compound: CN1CCN(c2nc(C3=C(c4c[nH]c5ccccc45)C(=O)NC3=O)c3ccccc3n2)CC1 [sotrastaurin]
Method in brief: as §1

alvocidib = compound: CN1CC[C@H](c2c(O)cc(O)c3c(=O)cc(-c4ccccc4Cl)oc23)[C@H](O)C1 [alvocidib]
Method in brief: as §1

Tubastatin A = compound: CN1CCc2c(c3ccccc3n2Cc2ccc(C(=O)NO)cc2)C1 [Tubastatin A]
Method in brief: as §1

[8] = compound: CNC(=O)C1=CC=CC=C1NC2=NC(=NC=C2Cl)NC3=C(C=C(C=C3)N4CCOCC4)OC
Method in brief: as §1

defactinib = compound: CNC(=O)c1ccc(Nc2ncc(C(F)(F)F)c(NCc3nccnc3N(C)S(C)(=O)=O)n2)cc1 [defactinib]
Method in brief: as §1

rucaparib = compound: CNCc1ccc(-c2[nH]c3cc(F)cc4c3c2CCNC4=O)cc1 [rucaparib]
Method in brief: as §1

[9] = compound: CNc1nc(-c2ccc3c(N)n[nH]c3c2)cc(N2C[C@@H](C(=O)NC3CCCCC3)CC[C@H]2C)n1
Method in brief: as §1

encorafenib = compound: COC(=O)N[C@@H](C)CNc1nccc(-c2cn(C(C)C)nc2-c2cc(Cl)cc(NS(C)(=O)=O)c2F)n1 [encorafenib]
Method in brief: as §1

[10] = compound: COC(=O)[C@H](CCSC)NC(=O)C1=C(C=C(C=C1)NC[C@H](CS)N)C2=CC=CC=C2
Method in brief: as §1

Measured: log2 fold change

EFL1 (UniProt Q7Z2Z2)
active: volasertib -0.245
inactive: [1] -0.024 | [2] 0.014 | epoxomicin 0.008 | [3] -0.008 | [4] -0.006 | [5] 0.025 | rosiglitazone 0.019 | [6] -0.037 | [7] -0.091 | saracatinib -0.036 | sotrastaurin -0.004 | alvocidib -0.038 | Tubastatin A -0.007 | [8] -0.014 | defactinib -0.022 | rucaparib 0.015 | [9] 0.019 | encorafenib 0.033 | [10] -0.014

DAB2 (UniProt P98082)
active: volasertib -0.289
inactive: [1] -0.204 | [2] 0.042 | epoxomicin -0.004 | [3] -0.014 | [4] 0.022 | [5] 0.132 | rosiglitazone 0.032 | [6] 0.032 | [7] -0.111 | saracatinib -0.044 | sotrastaurin 0.009 | alvocidib -0.084 | Tubastatin A 0.139 | [8] 0.031 | defactinib -0.026 | rucaparib 0.043 | [9] 0.05 | encorafenib 0.077 | [10] -0.13

CUX1 isoform 3 (UniProt P39880)
Sequence of UniProt P39880 (P39880 whole entry, looked up): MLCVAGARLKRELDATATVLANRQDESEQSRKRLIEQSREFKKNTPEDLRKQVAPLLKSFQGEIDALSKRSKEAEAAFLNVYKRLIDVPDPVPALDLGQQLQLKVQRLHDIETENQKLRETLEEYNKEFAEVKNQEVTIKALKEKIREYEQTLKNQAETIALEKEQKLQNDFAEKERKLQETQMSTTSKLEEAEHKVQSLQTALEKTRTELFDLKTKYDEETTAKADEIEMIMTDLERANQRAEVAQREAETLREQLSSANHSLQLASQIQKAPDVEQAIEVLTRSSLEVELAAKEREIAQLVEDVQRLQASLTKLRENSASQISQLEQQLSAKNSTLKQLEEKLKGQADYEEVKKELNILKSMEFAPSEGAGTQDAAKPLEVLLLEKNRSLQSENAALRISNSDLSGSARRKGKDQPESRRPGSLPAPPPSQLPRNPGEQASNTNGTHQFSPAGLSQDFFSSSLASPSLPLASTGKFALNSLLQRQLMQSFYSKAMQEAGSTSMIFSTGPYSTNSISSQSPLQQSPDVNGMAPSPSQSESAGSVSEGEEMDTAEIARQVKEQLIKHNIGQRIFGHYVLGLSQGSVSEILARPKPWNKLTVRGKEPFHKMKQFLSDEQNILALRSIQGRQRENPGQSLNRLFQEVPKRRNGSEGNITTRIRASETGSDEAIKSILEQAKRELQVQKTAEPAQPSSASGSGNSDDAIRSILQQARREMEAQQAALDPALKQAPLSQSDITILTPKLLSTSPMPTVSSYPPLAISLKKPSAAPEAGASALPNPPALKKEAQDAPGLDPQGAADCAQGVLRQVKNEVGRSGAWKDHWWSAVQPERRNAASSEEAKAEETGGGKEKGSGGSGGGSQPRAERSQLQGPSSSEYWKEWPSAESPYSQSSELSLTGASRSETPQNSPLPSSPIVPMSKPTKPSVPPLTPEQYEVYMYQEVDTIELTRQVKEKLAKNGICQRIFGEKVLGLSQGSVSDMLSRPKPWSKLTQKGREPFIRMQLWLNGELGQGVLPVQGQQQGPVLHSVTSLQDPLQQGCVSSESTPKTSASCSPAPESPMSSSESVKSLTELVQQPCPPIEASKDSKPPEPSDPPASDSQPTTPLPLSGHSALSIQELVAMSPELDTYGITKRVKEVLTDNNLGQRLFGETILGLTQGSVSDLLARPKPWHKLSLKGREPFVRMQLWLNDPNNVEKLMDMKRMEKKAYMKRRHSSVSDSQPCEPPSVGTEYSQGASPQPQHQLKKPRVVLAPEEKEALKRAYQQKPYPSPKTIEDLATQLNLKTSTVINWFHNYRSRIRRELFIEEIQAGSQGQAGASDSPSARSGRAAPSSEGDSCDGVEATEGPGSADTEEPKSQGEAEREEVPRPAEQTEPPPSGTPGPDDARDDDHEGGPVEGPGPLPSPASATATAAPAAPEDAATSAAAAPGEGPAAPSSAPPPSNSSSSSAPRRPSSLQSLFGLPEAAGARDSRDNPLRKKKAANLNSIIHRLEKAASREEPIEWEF
inactive: [1] 0.008 | volasertib -0.153 | [2] 0.036 | epoxomicin 0.027 | [3] -0.041 | [4] -0.008 | [5] -0.019 | rosiglitazone 0.125 | [6] 0.004 | [7] -0.123 | saracatinib 0.002 | sotrastaurin -0.003 | alvocidib -0.02 | Tubastatin A 0.021 | [8] 0.012 | defactinib -0.065 | rucaparib 0.037 | [9] -0.062 | encorafenib -0.018 | [10] 0.01

EIF4E isoform 2 (UniProt P06730)
inactive: [1] -0.012 | volasertib -0.044 | [2] 0.021 | epoxomicin 0.053 | [3] -0.01 | [4] -0.061 | [5] 0.036 | rosiglitazone -0.017 | [6] -0.146 | [7] 0.199 | saracatinib 0.04 | sotrastaurin 0.189 | alvocidib -0.027 | Tubastatin A -0.085 | [8] 0 | defactinib -0.012 | rucaparib 0.008 | [9] 0.133 | encorafenib -0.023 | [10] -0.072

DCAF16 (UniProt Q9NXF7)
inactive: [1] -0.164 | [2] 0.06 | epoxomicin 0.032 | [3] -0.026 | [4] -0.205 | [5] 0.073 | rosiglitazone 0.055 | [6] -0.052 | [7] 0.03 | saracatinib -0.052 | sotrastaurin -0.036 | alvocidib -0.082 | Tubastatin A -0.006 | [8] 0.084 | defactinib -0.054 | rucaparib 0.033 | [9] -0.05 | encorafenib 0.004 | [10] -0.041
active: volasertib -0.532

DNAJC19 (UniProt Q96DA6)
inactive: [1] -0.094 | volasertib -0.042 | [2] -0.014 | epoxomicin -0.015 | [3] 0.04 | [4] -0.022 | [5] 0.002 | rosiglitazone -0.01 | [6] -0.05 | [7] -0.148 | saracatinib 0.025 | sotrastaurin -0.029 | alvocidib -0.021 | Tubastatin A -0.038 | [8] 0.003 | defactinib -0.027 | rucaparib 0.01 | [9] -0.028 | encorafenib -0.044 | [10] -0.012

DPYSL2 (UniProt Q16555)
inactive: [1] 0.055 | volasertib -0.037 | [2] 0.014 | epoxomicin 0.129 | [3] -0.071 | [4] -0.073 | [5] 0.11 | rosiglitazone 0.039 | [6] -0.058 | [7] -0.067 | saracatinib 0.127 | sotrastaurin 0.062 | alvocidib -0.089 | Tubastatin A -0.003 | [8] -0.066 | defactinib 0.02 | rucaparib 0.015 | [9] -0.032 | encorafenib -0.054 | [10] -0.009

DEGS1 (UniProt O15121)
Sequence of UniProt O15121 (O15121 whole entry, looked up): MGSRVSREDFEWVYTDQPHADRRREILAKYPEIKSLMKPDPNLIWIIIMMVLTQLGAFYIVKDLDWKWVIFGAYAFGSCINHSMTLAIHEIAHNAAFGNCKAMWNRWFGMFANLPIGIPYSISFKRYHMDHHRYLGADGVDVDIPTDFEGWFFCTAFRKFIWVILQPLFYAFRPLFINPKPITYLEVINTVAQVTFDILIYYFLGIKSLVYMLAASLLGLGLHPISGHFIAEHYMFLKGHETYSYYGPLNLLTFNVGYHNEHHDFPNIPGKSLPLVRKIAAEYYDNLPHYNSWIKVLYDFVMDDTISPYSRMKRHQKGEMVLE
inactive: [1] 0.061 | volasertib -0.02 | [2] 0.012 | epoxomicin -0.037 | [3] -0.028 | [4] -0.168 | [5] 0.068 | rosiglitazone -0.041 | [6] -0.1 | [7] 0.019 | saracatinib 0.088 | sotrastaurin -0.022 | alvocidib 0.036 | [8] 0.046 | defactinib -0.18 | rucaparib 0.002 | [9] 0.029 | encorafenib 0.002 | [10] 0.106
active: Tubastatin A -0.521

CTU1 (UniProt Q7Z7A3)
Sequence of UniProt Q7Z7A3 (Q7Z7A3 whole entry, looked up): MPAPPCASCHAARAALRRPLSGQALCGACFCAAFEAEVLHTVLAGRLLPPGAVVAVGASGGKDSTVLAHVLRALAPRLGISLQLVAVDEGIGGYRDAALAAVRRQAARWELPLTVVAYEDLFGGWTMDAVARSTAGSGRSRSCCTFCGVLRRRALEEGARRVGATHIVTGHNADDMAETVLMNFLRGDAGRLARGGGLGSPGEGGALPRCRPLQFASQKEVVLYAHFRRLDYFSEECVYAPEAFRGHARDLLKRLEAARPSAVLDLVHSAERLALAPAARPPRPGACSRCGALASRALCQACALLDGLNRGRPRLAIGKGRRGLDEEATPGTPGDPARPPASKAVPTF
active: [7] -0.233
inactive: [1] -0.052 | volasertib -0.117 | [2] 0.026 | epoxomicin 0.045 | [3] -0.017 | [4] -0.057 | [5] 0.065 | rosiglitazone 0.055 | [6] -0.098 | saracatinib 0.01 | sotrastaurin -0.038 | alvocidib -0.19 | Tubastatin A -0.029 | [8] -0.045 | defactinib -0.036 | rucaparib -0.003 | [9] 0.09 | encorafenib 0.02 | [10] -0.031

CTSL (UniProt P07711)
Sequence of UniProt P07711 (P07711 whole entry, looked up): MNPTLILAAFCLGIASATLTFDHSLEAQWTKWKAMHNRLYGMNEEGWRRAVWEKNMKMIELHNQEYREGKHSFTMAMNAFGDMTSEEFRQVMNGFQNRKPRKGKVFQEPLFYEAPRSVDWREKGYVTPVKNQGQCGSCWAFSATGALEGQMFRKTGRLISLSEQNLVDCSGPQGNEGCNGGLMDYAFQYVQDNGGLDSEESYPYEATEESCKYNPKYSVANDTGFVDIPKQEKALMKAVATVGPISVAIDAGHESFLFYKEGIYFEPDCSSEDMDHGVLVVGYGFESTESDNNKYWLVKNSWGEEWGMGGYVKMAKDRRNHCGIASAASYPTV
inactive: [1] -0.124 | volasertib -0.247 | [2] -0.045 | epoxomicin 0.017 | [3] 0.014 | [4] 0.196 | [5] -0.074 | rosiglitazone -0.037 | [6] 0.019 | [7] -0.306 | saracatinib 0.113 | sotrastaurin 0.05 | alvocidib 0.085 | Tubastatin A 0.038 | [8] 0.024 | defactinib 0.032 | rucaparib 0.049 | [9] 0.018 | encorafenib -0.008 | [10] 0.02

DCTPP1 (UniProt Q9H773)
inactive: [1] 0.007 | volasertib -0.016 | [2] -0.059 | epoxomicin 0.062 | [3] -0.012 | [4] -0.032 | [5] -0.012 | rosiglitazone 0.012 | [6] -0.048 | [7] 0.201 | saracatinib 0.012 | sotrastaurin 0.031 | alvocidib -0.033 | Tubastatin A 0.031 | [8] -0.075 | defactinib -0.008 | rucaparib -0.011 | [9] -0.022 | encorafenib -0.072 | [10] 0.002

DNAAF2 (UniProt Q9NVR5)
Sequence of UniProt Q9NVR5 (Q9NVR5 whole entry, looked up): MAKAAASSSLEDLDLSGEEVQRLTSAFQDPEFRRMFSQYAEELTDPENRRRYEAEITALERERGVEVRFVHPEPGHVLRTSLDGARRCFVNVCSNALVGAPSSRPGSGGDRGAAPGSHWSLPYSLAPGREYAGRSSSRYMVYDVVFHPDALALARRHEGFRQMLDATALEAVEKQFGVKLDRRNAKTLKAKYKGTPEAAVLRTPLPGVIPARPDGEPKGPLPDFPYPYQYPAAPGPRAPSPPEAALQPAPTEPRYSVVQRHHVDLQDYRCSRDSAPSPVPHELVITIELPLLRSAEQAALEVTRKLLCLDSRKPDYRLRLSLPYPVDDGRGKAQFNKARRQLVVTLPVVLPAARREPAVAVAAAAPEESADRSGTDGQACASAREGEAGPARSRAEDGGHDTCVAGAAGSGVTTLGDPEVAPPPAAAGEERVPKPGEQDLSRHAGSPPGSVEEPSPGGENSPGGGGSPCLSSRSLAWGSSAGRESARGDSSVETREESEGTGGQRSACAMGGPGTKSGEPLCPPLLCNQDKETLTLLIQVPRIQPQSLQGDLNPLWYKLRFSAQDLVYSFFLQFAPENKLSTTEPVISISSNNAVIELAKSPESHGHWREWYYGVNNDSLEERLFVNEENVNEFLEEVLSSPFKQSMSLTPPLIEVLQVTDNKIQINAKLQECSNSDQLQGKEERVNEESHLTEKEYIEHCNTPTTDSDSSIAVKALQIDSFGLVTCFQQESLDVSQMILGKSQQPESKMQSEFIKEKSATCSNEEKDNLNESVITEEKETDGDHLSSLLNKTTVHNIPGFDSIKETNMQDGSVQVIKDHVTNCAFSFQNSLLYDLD
inactive: [1] 0.11 | volasertib -0.113 | [2] -0.031 | epoxomicin -0.012 | [3] 0.029 | [4] 0.095 | [5] 0 | rosiglitazone -0.06 | [6] 0.042 | saracatinib 0.048 | sotrastaurin 0 | alvocidib -0.065 | Tubastatin A -0.042 | [8] 0.01 | defactinib -0.142 | rucaparib 0.031 | [9] -0.033 | encorafenib 0.026 | [10] 0.043
active: [7] -0.279

FADS3 (UniProt Q9Y5Q0)
Sequence of UniProt Q9Y5Q0 (Q9Y5Q0 whole entry, looked up): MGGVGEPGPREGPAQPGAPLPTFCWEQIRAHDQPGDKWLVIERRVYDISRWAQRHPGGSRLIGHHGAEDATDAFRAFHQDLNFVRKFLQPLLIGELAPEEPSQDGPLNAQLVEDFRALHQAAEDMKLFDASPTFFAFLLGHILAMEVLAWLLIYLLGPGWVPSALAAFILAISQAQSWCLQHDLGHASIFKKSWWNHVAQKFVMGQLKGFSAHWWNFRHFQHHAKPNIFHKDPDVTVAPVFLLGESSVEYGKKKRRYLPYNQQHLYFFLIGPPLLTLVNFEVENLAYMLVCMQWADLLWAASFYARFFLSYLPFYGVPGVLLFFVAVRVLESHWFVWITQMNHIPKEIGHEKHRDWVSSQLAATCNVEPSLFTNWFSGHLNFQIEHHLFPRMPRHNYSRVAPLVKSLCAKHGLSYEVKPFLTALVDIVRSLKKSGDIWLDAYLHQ
inactive: [1] -0.02 | volasertib 0.095 | [2] 0.013 | epoxomicin -0.016 | [3] 0.046 | [4] -0.116 | [5] -0.05 | rosiglitazone -0.019 | [6] -0.13 | [7] -0.231 | saracatinib 0.035 | sotrastaurin 0.037 | alvocidib -0.051 | Tubastatin A -0.061 | [8] 0.026 | defactinib 0.048 | rucaparib 0.024 | [9] -0.079 | encorafenib 0.02 | [10] 0.026

EEF1B2 (UniProt P24534)
active: volasertib -0.343
inactive: [1] -0.171 | [2] 0.056 | epoxomicin -0.034 | [3] -0.015 | [4] 0.007 | [5] 0.016 | rosiglitazone 0.008 | [6] 0.03 | [7] -0.065 | saracatinib -0.091 | sotrastaurin -0.061 | alvocidib -0.009 | Tubastatin A 0.017 | [8] 0.06 | defactinib -0.064 | rucaparib 0.041 | [9] -0.013 | encorafenib 0.07 | [10] -0.046

DUS2 (UniProt Q9NX74)
Sequence of UniProt Q9NX74 (Q9NX74 whole entry, looked up): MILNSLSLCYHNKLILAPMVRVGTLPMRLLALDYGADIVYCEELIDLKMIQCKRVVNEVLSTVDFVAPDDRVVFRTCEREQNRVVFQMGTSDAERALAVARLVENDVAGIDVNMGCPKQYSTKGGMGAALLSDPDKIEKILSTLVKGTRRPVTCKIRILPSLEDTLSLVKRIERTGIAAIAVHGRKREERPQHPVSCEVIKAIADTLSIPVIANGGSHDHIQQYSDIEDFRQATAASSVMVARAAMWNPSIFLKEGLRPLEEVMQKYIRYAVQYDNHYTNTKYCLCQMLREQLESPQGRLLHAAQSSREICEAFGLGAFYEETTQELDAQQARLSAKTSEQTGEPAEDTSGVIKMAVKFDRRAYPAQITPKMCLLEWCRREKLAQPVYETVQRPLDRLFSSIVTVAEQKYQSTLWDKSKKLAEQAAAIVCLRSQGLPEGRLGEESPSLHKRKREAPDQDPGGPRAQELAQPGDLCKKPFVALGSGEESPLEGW
inactive: [1] -0.052 | volasertib -0.242 | [2] 0.037 | epoxomicin 0.059 | [3] -0.059 | [4] -0.029 | [5] 0.055 | rosiglitazone 0.063 | [6] 0.115 | [7] -0.02 | saracatinib 0.112 | sotrastaurin -0.098 | alvocidib -0.041 | Tubastatin A 0.041 | [8] -0.048 | defactinib -0.093 | rucaparib 0.042 | [9] -0.113 | encorafenib 0.09 | [10] -0.02

CUX1 isoform 2 (UniProt Q13948)
Sequence of UniProt Q13948 (Q13948 whole entry, looked up): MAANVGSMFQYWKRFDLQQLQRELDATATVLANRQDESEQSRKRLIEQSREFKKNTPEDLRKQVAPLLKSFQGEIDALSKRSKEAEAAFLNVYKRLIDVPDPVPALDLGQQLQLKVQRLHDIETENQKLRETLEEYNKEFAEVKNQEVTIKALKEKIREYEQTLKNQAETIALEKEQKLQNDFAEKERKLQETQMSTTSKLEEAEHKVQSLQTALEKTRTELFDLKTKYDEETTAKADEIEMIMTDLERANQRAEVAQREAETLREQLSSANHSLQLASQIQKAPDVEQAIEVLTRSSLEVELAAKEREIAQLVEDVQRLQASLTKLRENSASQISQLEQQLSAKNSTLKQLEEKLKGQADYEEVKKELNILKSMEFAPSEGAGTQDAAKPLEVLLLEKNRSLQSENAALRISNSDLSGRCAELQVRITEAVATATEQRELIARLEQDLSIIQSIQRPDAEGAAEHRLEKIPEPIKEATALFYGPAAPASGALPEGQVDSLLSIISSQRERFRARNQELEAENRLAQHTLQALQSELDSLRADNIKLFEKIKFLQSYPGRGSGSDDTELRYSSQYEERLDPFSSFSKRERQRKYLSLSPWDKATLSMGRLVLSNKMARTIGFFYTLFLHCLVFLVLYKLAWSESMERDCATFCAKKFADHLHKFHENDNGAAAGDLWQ
inactive: [1] -0.055 | volasertib -0.188 | [2] 0 | epoxomicin -0.002 | [3] -0.112 | [4] 0.043 | [5] 0.317 | rosiglitazone 0.033 | [6] 0.016 | [7] 0.055 | saracatinib -0.065 | sotrastaurin -0.012 | alvocidib -0.07 | Tubastatin A 0.006 | [8] 0.03 | defactinib -0.049 | rucaparib 0.061 | [9] 0.048 | encorafenib 0.056 | [10] -0.062
